Rows were chosen to be rich in hits. Some 3.5% of all compounds tested hit in one or more screens of this group.
TEAD-YAP block: TEAD-YAP interaction inhibition, primary screen, TEAD-YAP interaction inhibitor project, luminescence, HEK-TIYL cells; AID 1259422, 2018; inhibition, % at 9.12 µM; TEAD-Gal4/YAP UAS-luciferase luminescence; 1.4% of 640,000 active; in the data active = inhibition above about 32%;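 note: 0% = median of test compound wells and 100% = reference inhibitor wells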
GPR151 activ: activators of human GPR151, primary screen, cell-based, PathHunter beta-arrestin, luminescence | G-protein coupled receptor 151 (Homo sapiens), Q8TDV0 | PathHunter beta-arrestin GPR151 cells | activation, % at 11.2 µM | 1% of 650,000 active; in the data active = activation above about 4.9%;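 note: 0% = median of compound wells and 100% = cells with positive control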
Target sequence (Q8TDV0 whole entry, looked up): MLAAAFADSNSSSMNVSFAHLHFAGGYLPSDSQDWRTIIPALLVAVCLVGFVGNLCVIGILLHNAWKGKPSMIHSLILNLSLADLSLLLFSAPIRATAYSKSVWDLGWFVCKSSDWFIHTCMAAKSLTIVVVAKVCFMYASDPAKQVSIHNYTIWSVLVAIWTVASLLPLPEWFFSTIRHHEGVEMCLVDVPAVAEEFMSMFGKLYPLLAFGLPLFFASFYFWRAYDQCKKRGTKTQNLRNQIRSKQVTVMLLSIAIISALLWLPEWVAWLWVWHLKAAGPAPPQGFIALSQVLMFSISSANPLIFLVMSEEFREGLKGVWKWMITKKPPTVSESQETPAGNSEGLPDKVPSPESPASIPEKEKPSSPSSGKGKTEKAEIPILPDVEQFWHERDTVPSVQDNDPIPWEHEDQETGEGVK
MITF inh: MITF inhibitors, primary screen, biochemical, AlphaScreen, human. Microphthalmia-associated transcription factor (Homo sapiens), O75030. AlphaScreen MITF homodimerization, bead proximity signal. inhibition, % at 2.6 µM. 0.91% of 650,000 active; in the data active = inhibition above about 50%;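 note: 0% = vehicle wells with protein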
FBW7 activator: FBW7 E3 ligase activators, primary screen, biochemical, AlphaScreen, human; normalized activity (activation), % at 26.1 µM; F-box/WD repeat-containing protein 7 (Homo sapiens), Q969H0; 0.13% of 650,000 active; AlphaScreen FBW7–phospho-cyclin E peptide binding, activator screen; AID 1259310, 2017; in the data active = normalized activity above about 1.9%;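 note: purified mutant Fbw7 with reduced substrate affinity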
GPR151 conf act: GPR151 activators, triplicate retest, confirmation, cell-based, PathHunter beta-arrestin, luminescence | shares compounds with GPR151 activ | GPR151 PathHunter beta-arrestin cells, 90 min; % of EA-reagent control over plate median | activation, % at 11.2 µM | 6,700 tested, under 10 active;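 active = mean percent activation across replicates above the confirmation screen cutoff of 4.91%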
GPR119 ag: GPR119 activators in beta-arrestin cells, counter-screen for GPR151 activator project, cell-based, PathHunter beta-arrestin, luminescence, triplicate | shares compounds with GPR151 activ | 90 min; 0 = compound-well median, 100 = enzyme-acceptor control | activation, % at 11.2 µM | 0.3% of 6,700 active;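 active = mean percent activation in the counterscreen above 29.09%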;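 note: counterscreen on off-target GPR119 to flag nonselective hits from the GPR151 activator screen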
The depositor's hits bear a star; / = no result shown; ! = not confirmed by another sample.

SMILES	TEAD-YAP block	GPR151 activ	MITF inh	FBW7 activator	GPR151 conf act	GPR119 ag
CC1CN(CCOc2ccc3ccccc3c2)CC(C)O1 (stereo not drawn)	-11	-1	30	0	/	/
Cn1c(=O)cc(N2CCN(c3ccc(F)cc3)CC2)[nH]c1=O	1	5	-14	0	/	/
COc1ccc(N2C(=O)NC(=O)/C(=C/c3cccn3-c3cccc([N+](=O)[O-])c3)C2=O)cc1	0	4.9*	15	0	0	4
CCNc1cc(N2CCN(C)CC2)c2noc3c2c1C(=O)c1ccccc1-3	5	-1	16	0	/	/
COc1ccc(C(N)=O)cc1NC(=O)CC(O)(C(F)(F)F)C(F)(F)F	-10	7.3*	48	0	0	-11
CCn1c(SCC(=O)Nc2cc(OC)cc(OC)c2)nnc1-c1cccs1	18	5.5*	-1	1	0	0
CC1=NC2(CCN(C(=O)NC(C)C)CC2)N=C1c1ccccc1	-5	9.1*	11	0	0	-6
Clc1ccc2nc(CSc3nnc4c(n3)[nH]c3ccccc34)cn2c1	-2	2	7	0	/	/
CCn1ccnc1CN(C)Cc1ccc(OCC(O)CN2CCc3ccccc3C2)cc1 (stereo not drawn)	4	10*	0	0	0	-16
CCN(CC)S(=O)(=O)c1ccc(OCc2ccccc2C#N)c([N+](=O)[O-])c1	7	5.0*	-9	0	0	1
CC(=O)Nc1ccc(NC(=O)c2ccnc(Nc3ccc(N4CCOCC4)cc3)c2)cc1	-4	-2	1	0	/	/
Cc1ccccc1C(=O)Nc1ccc(S(=O)(=O)N2CCN(C)CC2)cc1	3	6.7*	-6	0	0	7
COc1cc(/C=C2\C(=O)ON=C2c2ccccc2)cc(OC)c1OC	-7	0	13	0	/	/
CCOC(=O)c1cnc2ccc(C)cc2c1NCCN1CCOCC1	-6	-1	-2	0	/	/
Cc1ccccc1S(=O)(=O)Cc1ccc(C(=O)NC2CCCCC2)o1	13	7.1*	6	0	0	-9
O=C(Nc1ccc(-c2nc3ccccc3o2)cc1)c1cc(I)ccc1Cl	-15	7.4*	7	0	0	-5
Cc1ccc(NC(=O)c2cnc3ccccn3c2=O)cc1F	-15	-1	6	0	/	/
CCn1c(O)c(C=NC2CCCC2)c(=O)[nH]c1=S	3	5.2*	-12	0	0	0
CCSC1=C(C#N)C(c2ccc3c(c2)OCO3)C2=C(CCCC2=O)N1 (stereo not drawn)	7	5.5*	16	0	1	0
CC(=O)Nc1ccc(NC(=O)c2ccc3nc(-c4cccc(C(C)=O)c4)sc3c2)cc1	1	-1	-17	0	/	/
CCCNC(=O)c1ccnc(NCCCN2CCCC2=O)c1	3	8.2*	27	0	-1	0
COc1cccc(CNC(=O)CSc2nc3c(oc4ccccc43)c(=O)n2CCCOC(C)C)c1	1	6.5*	2	0	-1	-13
O=C(N/N=C/c1ccncc1)c1cc(-c2ccc(Br)cc2)n[nH]1	-10	5.8*	7	0	0	-2
O=C(COc1ccccc1)N1CCN(c2ccccn2)CC1	8	0	12	0	/	/
COc1ccc(-c2c[n+](CC(=O)c3ccc(Cl)cc3)c3n2CCCCC3)cc1	14	1	11	0	/	/
SMILES	TEAD-YAP block	GPR151 activ	MITF inh	FBW7 activator	GPR151 conf act	GPR119 ag
COCCn1nnc2c(=O)[nH]c(C(=O)NCc3ccccc3Cl)nc21	-9	0	11	0	/	/
CCC(C)c1ccc(NC(=O)CSc2nnnn2-c2ccc(OC)cc2)cc1 (stereo not drawn)	6	5.6*	13	1	1	0
COCCCNC(=O)c1ccc(CNc2nc(=S)[nH]c3ccccc23)cc1	-6	5.9*	-2	0	0	10
O=C(Nc1ccccc1)NC1(C(F)(F)F)Oc2ccc(Cl)cc2O1 (stereo not drawn)	-1	5.2*	5	0	0	5
CCOc1ccc(N2CC(C(=O)OC)CC2=O)cc1 (stereo not drawn)	9	6.4*	3	0	0	-1
O=C(NC1CC1)c1cc(=O)[nH]c2ccc(Br)cc12	-15	6.2*	3	0	0	20
CN(C)c1ccc(N=Cc2ccccc2)cc1	23	0	19	0	/	/
Cc1sc2nc(C(C)C)n3c(=O)n(Cc4cccnc4)nc3c2c1C	-6	0	-12	0	/	/
Cc1ccc2nc(-c3ccccc3)cc(C(=O)N3CCC(C(N)=O)CC3)c2c1	2	-1	-7	0	/	/
CCCCNc1nnc(SCc2nc3ccsc3c(=O)[nH]2)s1	-2	0	1	0	/	/
CC(=O)N1c2ccccc2N(Cc2ccccc2)C(=O)C1(C)C	-5	4	2	0	/	/
O=[N+]([O-])c1cccc(Cl)c1CSc1nnnn1-c1ccccc1	7	6.2*	7	0	0	2
CCOC(=O)CSc1nnc2c3c(C)c(C)sc3ncn12	-5	5.8*	0	0	0	2
CCCN(CCC)CCc1cccc2c1CC(=O)N2	-4	12*!	-9	0	0	-9
CCCCCOC(=O)C1=C(C)Nc2ccccc2S1	1	1	12	0	/	/
O=C(c1ccc2cncc(-c3cc4ccccc4o3)c2n1)N1CCOCC1	23	1	18	-1	/	/
CC(NS(=O)(=O)c1cc(Cl)ccc1Cl)C(=O)Nc1cccc([N+](=O)[O-])c1 (stereo not drawn)	6	7.7*	0	0	1	7
CCOc1ccc(NC(=S)NC(=O)CC(C)C)cc1	-60	-1	-6	0	/	/
Cc1ccccc1OCC(=O)N(C(C)C)C(C)C	13	8.9*	5	0	0	7
O=[N+]([O-])c1ccccc1S(=O)(=O)N1CCN(CC2CC=CCC2)CC1 (stereo not drawn)	2	1	31	0	/	/
CCN(CC)C(=O)C1CCCN(Cc2ccc3c(c2)CN(C2CCSCC2)CCO3)C1 (stereo not drawn)	10	0	4	0	/	/
O=C(Cc1ccccc1)Nc1ccc(N2CCOCC2)cc1N1CCOCC1	4	1	8	0	/	/
